In PubChem BioAssay (Tox21):
Values without a mark were called inactive. Records with an inconclusive call do not appear. A call without a number means that no potency is given here. The source made the active and inactive calls. Unless noted, the call rests on the fitted dose curve.

Experiments:
[1] = Nuclear factor erythroid 2-related factor 2/antioxidant responsive element (Nrf2/ARE) small molecule agonists: qHTS cell viability counter screen in human keratinocytes (AID 1919968; active means well fitted curve in the direction sought with a large enough effect in the repeat runs; an effect the other way counts as inactive or inconclusive; further: nearly all actives have a fitted effect of over 55% in size; further: potency means the concentration at half of the fitted maximal effect)
Outline: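 KeratinoSens cells (HaCaT keratinocytes stably carrying an ARE-luciferase reporter) were seeded at 1,500 cells/well and rested 5 h at 37 C/5% CO2. They were then exposed to compounds in DMSO for 23 h. Viability was read by CellTiter-Fluor fluorescence after 1 h.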

[2] = biological target: Gonadotropin-releasing hormone receptor (Homo sapiens) (UniProt P30968); assay: Human gonadotropin-releasing hormone receptor (GnRHR) small molecule agonists, calcium flux assay in GnRHR-HEK293 cells (AID 1920063); further: nearly all actives have a fitted effect of over 35% in size
Outline: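 HEK293 cells stably expressing human GnRHR were plated 18 h at 37 °C, loaded with calcium dye 1 h at 37 °C, then given compound in agonist mode; fluorescence (Ex/Em 480/540) read kinetically for 3 min at 1 s intervals.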

[3] = G protein-coupled receptor (GPCR) small molecule agonists, calcium flux assay: HEK293 wild type cell line counter screen (AID 1920065)
Outline: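 Cells were plated and cultured 18 h at 37 C/5% CO2, then loaded with calcium dye for 1 h at 37 C. Compounds in DMSO were pin-transferred in agonist mode, and fluorescence (Ex/Em 480/540) was read kinetically for 3 min at 1 s intervals.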

[4] = p53 small molecule agonists, cell-based qHTS assay with human liver microsomes (AID 1963577);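 further: p53 response element beta-lactamase reporter cells with liver microsomes plus NADPH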
Outline: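 HLM-supplemented p53RE-bla reporter assay: 16 h compound exposure at 37 C, microsomes and NADPH each 0.5 mg/mL final, read by fluorescence intensity.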

[5] = p53 small molecule agonists, cell-based qHTS assay with rat liver microsomes (AID 1963578)
Outline: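 Quantitative HTS of the Tox21 10K library: p53RE-bla cells, rat liver microsomes plus NADPH at 0.5 mg/mL final each, 16 h at 37 C, beta-lactamase fluorescence detection.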

[6] = p53 small molecule agonists, cell-based qHTS assay with human liver microsomes: qHTS cell viability counter screen (AID 1963579); further: nearly all actives have a fitted effect of over 45% in size
Outline: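 Viability of p53RE-bla cells is measured as CellTiter-Glo luminescence following a 16 h, 37 C incubation with compound, liver microsomes from human donors and NADPH.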

[7] = p53 small molecule agonists, cell-based qHTS assay with rat liver microsomes: qHTS cell viability counter screen (AID 1963580); further: nearly all actives have a fitted effect of over 45% in size
Outline: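 Intracellular ATP, by CellTiter-Glo luminescence, defines viability. HCT-116 p53RE-bla cells, 4,000 per well, were compound-treated in the presence of rat liver microsomes and NADPH for 16 h at 37 C.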

[8] = p53 small molecule agonists, cell-based qHTS assay: qHTS cell viability counter screen (AID 1963581); further: nearly all actives have a fitted effect of over 45% in size; further: potency means the concentration at half of the fitted maximal effect
Outline: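 p53RE-bla HCT-116 cells were exposed to compounds for 16 h at 37 C; after the beta-lactamase FRET read in the same wells, CellTiter-Glo was added and luminescence (intracellular ATP) read after 30 min at room temperature.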

[9] = p53 small molecule agonists, cell-based qHTS assay (AID 1963582; active means well fitted activation curve with a large enough effect in the signal ratio in the repeat runs, not every such curve was filed as active; the % refers to the signal ratio)
Outline: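 p53RE-bla beta-lactamase reporter cells rested 5 h at 37 C/5% CO2, then received compounds in DMSO by pin transfer and were incubated 16 h at 37 C. LiveBLAzer B/G FRET substrate was loaded for 2 h at room temperature before fluorescence reading.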

[10] = biological target: 5-hydroxytryptamine receptor 2A (Homo sapiens) (UniProt P28223); assay: 5-hydroxytryptamine receptor 2A (HTR2A) small molecule antagonists, cell-based qHTS assay (AID 1963586); further: nearly all actives have a fitted effect of over 45% in size
Outline: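 Antagonist-mode intracellular calcium assay: DOI (4 nM) added after 5 min compound pre-incubation at room temperature to dye-loaded HTR2A-CHO cells. Fluorescence followed for 3 min, sampled every second.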

[11] = biological target: 5-hydroxytryptamine receptor 2A (Homo sapiens) (UniProt P28223); assay: 5-hydroxytryptamine receptor 2A (HTR2A) small molecule agonists, cell-based qHTS assay (AID 1963587); further: nearly all actives have a fitted effect of over 30% in size
Outline: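 Kinetic calcium-flux fluorescence (2 min, 1 sec intervals) after compound addition in agonist mode. HTR2A-CHO cells were cultured 18 h, then dye-loaded 1 h at 37 C.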

[12] = biological target: Muscarinic acetylcholine receptor M1 (Homo sapiens) (UniProt P11229); assay: Cholinergic receptor muscarinic 1 (CHRM1) small molecule antagonists, cell-based qHTS assay (AID 1963588); further: nearly all actives have a fitted effect of over 40% in size; further: potency means the concentration at half of the fitted maximal effect
Outline: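 CHRM1-CHO calcium-flux assay, antagonist mode. Cells were seeded 18 h, dye-loaded 1 h at 37 C and given compound for 5 min at RT, then acetylcholine was added at 50nM. FDSS fluorescence was read 3 min; 15 concentrations, three runs.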

[13] = biological target: Muscarinic acetylcholine receptor M1 (Homo sapiens) (UniProt P11229); assay: Cholinergic receptor muscarinic 1 (CHRM1) small molecule agonists, cell-based qHTS assay (AID 1963589); further: nearly all actives have a fitted effect of over 35% in size
Outline: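 CHO cells stably expressing human CHRM1, seeded 18 h at 37 C/5% CO2, dye-loaded 1 h at 37 C, then given compound in agonist mode; intracellular calcium fluorescence read kinetically at 1 s intervals. Fifteen concentrations, three independent runs.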

[14] = cAMP Responsive Elements (CRE) small molecule agonists, cell-based qHTS assay (AID 1963590)
Outline: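 CRE-bla HEK 293T cells in DMEM with 10% dialyzed FBS, NEAA, pyruvate and 25 mM HEPES were plated 18 h at 37 C/5% CO2, then exposed to compounds in DMSO for 3 h before LiveBLAzer B/G FRET substrate addition.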

[15] = cAMP Responsive Elements (CRE) small molecule antagonists, cell-based qHTS assay (AID 1963591; active means well fitted inhibition curve with a large enough effect in the signal ratio in the repeat runs, not every such curve was filed as active; the % refers to the signal ratio)
Outline: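 CRE-bla HEK293T cells were plated 18 h at 37 °C/5% CO2, pinned with compound in DMSO, then stimulated with NKH477 at 0.25 uM final for 3 h. LiveBLAzer B/G FRET substrate was added and plates incubated 2 h at room temperature.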

[16] = biological target: Beta-2 adrenergic receptor (Homo sapiens) (UniProt P07550); assay: Adrenergic beta2 receptor (ADRB2) small molecule antagonists, cell-based qHTS assay (AID 1963592); further: series mostly up to about 92 µM; nearly all actives have a fitted effect of over 50% in size
Outline: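 Cells (CHO, stable ADRB2 overexpression) incubated 18-20hr at 37C; compounds added from DMSO; agonist mix (1nM isoproterenol, 100uM IBMX, 25uM Ro-20-1724) added; 0.5hr RT; d2-cAMP and anti-cAMP-cryptate added; 1hr RT; 665/615 nm read.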

[17] = biological target: D(2) dopamine receptor (Homo sapiens) (UniProt P14416); assay: Dopamine D2 receptor (DRD2) small molecule agonists, cell-based qHTS assay (AID 1963594); further: nearly all actives have a fitted effect of over 35% in size
Outline: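 cAMP accumulation in DRD2-HEK293 cells measured by HTRF after 1 h detection; compounds added 10 min before NKH477 (200nM […]) forskolin-analogue stimulation, 30 min at room temperature, with Ro20-1724 present at 0.1 mM final.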

[18] = biological target: D(2) dopamine receptor (Homo sapiens) (UniProt P14416); assay: Dopamine D2 receptor (DRD2) small molecule antagonists, cell-based qHTS assay (AID 1963595; active means well fitted inhibition curve with a large enough effect in the signal ratio in the repeat runs, with a control signal flat; the % refers to the signal ratio; further: potency means the concentration at half of the fitted maximal effect)
Outline: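 HEK293 cells stably expressing DRD2 were preincubated with 0.1 mM Ro20-1724, then with compound for 10 min at room temperature. Cells were stimulated with 200 nM NKH477 plus 12 nM quinpirole for 30 min, and cAMP was read by HTRF.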

[19] = biological target: KiSS-1 receptor (Homo sapiens) (UniProt Q969F8); assay: Human kisspeptin (KISS1R) small molecule agonists, calcium flux assay in KISS1R-HEK293 cells (AID 1920064; active means well fitted curve in the direction sought with a large enough effect in the repeat runs; an effect the other way counts as inactive or inconclusive)
Outline: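 HEK293 cells stably expressing human KISS1R were plated 18 h at 37 °C, loaded with calcium dye for 1 h at 37 °C, then given compound by pin tool. Fluorescence (Ex/Em 480/540) was read kinetically for 3 min.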

Sequence of 5-hydroxytryptamine receptor 2A (Homo sapiens) (P28223 whole entry, looked up): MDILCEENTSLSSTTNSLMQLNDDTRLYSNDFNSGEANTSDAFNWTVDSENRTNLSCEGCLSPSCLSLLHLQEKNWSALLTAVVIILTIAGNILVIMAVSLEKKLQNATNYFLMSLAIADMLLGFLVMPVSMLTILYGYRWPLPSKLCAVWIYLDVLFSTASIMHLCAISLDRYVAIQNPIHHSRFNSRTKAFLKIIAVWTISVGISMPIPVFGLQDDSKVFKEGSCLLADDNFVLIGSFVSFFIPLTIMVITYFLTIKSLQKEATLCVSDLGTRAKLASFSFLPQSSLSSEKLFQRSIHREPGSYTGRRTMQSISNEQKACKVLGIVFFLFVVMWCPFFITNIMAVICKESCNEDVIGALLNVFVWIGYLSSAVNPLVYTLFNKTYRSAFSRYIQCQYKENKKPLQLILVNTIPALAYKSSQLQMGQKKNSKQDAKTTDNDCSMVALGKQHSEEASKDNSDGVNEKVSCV
Sequence of Beta-2 adrenergic receptor (Homo sapiens) (P07550 whole entry, looked up): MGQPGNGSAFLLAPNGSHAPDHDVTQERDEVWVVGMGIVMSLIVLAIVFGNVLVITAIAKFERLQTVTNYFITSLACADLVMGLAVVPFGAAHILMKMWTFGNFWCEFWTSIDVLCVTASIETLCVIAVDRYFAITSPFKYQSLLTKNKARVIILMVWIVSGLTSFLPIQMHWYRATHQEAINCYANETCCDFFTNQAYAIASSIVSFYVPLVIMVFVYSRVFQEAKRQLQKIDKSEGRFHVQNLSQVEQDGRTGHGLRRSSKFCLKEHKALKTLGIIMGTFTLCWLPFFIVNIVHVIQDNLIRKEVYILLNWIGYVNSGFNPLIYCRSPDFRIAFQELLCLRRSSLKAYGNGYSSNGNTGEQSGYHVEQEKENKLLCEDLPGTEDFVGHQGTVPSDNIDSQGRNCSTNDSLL
Sequence of D(2) dopamine receptor (Homo sapiens) (P14416 whole entry, looked up): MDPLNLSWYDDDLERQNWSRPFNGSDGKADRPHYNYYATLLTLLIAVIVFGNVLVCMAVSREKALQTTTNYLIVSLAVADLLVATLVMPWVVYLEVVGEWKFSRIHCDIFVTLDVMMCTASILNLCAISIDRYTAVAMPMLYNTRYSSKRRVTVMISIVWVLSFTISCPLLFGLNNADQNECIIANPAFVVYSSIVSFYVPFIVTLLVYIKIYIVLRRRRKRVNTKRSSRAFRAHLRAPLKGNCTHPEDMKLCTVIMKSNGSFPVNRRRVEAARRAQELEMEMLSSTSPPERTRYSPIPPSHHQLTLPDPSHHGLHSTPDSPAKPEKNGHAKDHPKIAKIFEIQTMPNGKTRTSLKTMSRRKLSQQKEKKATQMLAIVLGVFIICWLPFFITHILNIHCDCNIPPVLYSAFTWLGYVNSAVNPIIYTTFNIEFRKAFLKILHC
Sequence of Muscarinic acetylcholine receptor M1 (Homo sapiens) (P11229 whole entry, looked up): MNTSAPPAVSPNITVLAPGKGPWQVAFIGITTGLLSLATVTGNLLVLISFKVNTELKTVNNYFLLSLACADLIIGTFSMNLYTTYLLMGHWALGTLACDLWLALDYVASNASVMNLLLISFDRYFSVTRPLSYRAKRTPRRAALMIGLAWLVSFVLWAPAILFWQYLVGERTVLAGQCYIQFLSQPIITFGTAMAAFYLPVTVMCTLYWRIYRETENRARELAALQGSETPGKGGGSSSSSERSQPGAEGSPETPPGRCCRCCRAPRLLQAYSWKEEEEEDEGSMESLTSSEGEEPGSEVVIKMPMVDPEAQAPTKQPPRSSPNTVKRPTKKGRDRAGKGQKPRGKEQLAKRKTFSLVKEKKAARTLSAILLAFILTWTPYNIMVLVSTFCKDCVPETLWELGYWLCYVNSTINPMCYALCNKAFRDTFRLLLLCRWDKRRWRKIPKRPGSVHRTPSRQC
Sequence of Gonadotropin-releasing hormone receptor (Homo sapiens) (P30968 whole entry, looked up): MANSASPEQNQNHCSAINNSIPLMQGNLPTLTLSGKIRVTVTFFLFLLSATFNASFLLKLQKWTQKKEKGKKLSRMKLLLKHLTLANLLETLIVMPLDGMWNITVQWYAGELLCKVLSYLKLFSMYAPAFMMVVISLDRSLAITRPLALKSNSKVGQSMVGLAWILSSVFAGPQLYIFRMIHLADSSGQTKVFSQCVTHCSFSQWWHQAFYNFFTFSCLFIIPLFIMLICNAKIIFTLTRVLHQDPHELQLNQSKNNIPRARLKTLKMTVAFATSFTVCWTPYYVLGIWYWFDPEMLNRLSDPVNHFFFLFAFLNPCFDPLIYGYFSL
Sequence of KiSS-1 receptor (Homo sapiens) (Q969F8 whole entry, looked up): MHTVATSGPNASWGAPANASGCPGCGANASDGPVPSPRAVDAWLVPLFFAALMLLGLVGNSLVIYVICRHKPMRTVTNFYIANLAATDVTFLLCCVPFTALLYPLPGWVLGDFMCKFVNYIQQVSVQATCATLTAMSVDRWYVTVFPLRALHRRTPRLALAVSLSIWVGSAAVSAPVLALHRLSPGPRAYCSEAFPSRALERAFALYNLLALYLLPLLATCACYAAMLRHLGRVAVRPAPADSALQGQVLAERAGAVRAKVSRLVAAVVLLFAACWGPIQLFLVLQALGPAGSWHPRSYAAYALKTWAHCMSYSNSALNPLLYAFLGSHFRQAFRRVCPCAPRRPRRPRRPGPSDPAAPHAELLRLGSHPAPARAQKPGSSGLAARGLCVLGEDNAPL

Compound: CN/C(=N\[N+](=O)[O-])NCC1CCOC1 (stereo not drawn)
- Potency [1]: inactive
- Potency [2]: inactive
- Potency [3]: inactive
- Potency [4]: inactive
- Potency [5]: inactive
- Potency [6]: inactive
- Potency [7]: inactive
- Potency [8]: inactive
- Potency [9]: inactive
- Potency [10]: inactive
- Potency [11]: inactive
- Potency [12]: inactive
- Potency [13]: inactive
- Potency [14]: inactive
- Potency [15]: inactive
- Potency [16]: inactive
- Potency [17]: inactive
- Potency [18]: inactive

Compound: CCCC(Cn1cncn1)c1ccc(Cl)cc1Cl (stereo not drawn)
- Potency [1]: inactive
- Potency [19]: inactive
- Potency [3]: inactive
- Potency [4]: inactive
- Potency [5]: inactive
- Potency [6]: inactive
- Potency [7]: inactive
- Potency [8]: inactive
- Potency [9]: inactive
- Potency [10]: inactive
- Potency [12]: inactive
- Potency [13]: inactive
- Potency [17]: inactive

Compound: Cc1cc(C)c(C2=C(OC(=O)CC(C)(C)C)C3(CCCC3)OC2=O)c(C)c1
- Potency [1]: inactive
- Potency [2]: inactive
- Potency [3]: inactive
- Potency [6]: inactive
- Potency [7]: inactive
- Potency [8]: inactive
- Potency [10]: inactive
- Potency [11]: inactive
- Potency [12]: inactive
- Potency [13]: inactive
- Potency [14]: inactive
- Potency [15]: inactive
- Potency [16]: inactive
- Potency [17]: inactive

Compound: CC(CC(C(N)=O)(c1ccccc1)c1ccccc1)N(C)C (stereo not drawn)
- Potency [1]: inactive
- Potency [2]: inactive
- Potency [3]: inactive
- Potency [4]: inactive
- Potency [5]: inactive
- Potency [7]: inactive
- Potency [9]: inactive
- Potency [10]: inactive
- Potency [11]: inactive
- Potency [12]: 0.0082 µM (active)
- Potency [13]: inactive
- Potency [14]: inactive
- Potency [15]: inactive
- Potency [16]: inactive
- Potency [17]: inactive
- Potency [18]: inactive

Compound: C=CCC1=C(C)C(OC(=O)C2C(C=C(C)C)C2(C)C)CC1=O (stereo not drawn)
- Potency [1]: 34.4 µM (active)
- Potency [19]: inactive
- Potency [3]: inactive
- Potency [5]: inactive
- Potency [8]: 28.9 µM (active)
- Potency [11]: inactive
- Potency [13]: inactive
- Potency [16]: inactive
- Potency [18]: 57.8 µM (active)

Compound: C=CC(=O)OCC(C)O (stereo not drawn)
- Potency [1]: inactive
- Potency [19]: inactive
- Potency [3]: inactive
- Potency [6]: inactive
- Potency [7]: inactive
- Potency [8]: inactive
- Potency [10]: inactive
- Potency [11]: inactive
- Potency [12]: inactive
- Potency [13]: inactive
- Potency [14]: inactive
- Potency [15]: inactive
- Potency [16]: inactive
- Potency [17]: inactive
- Potency [18]: inactive

Compound: O=C(Nc1ccccc1)N(Cc1ccc(Cl)cc1)C1CCCC1
- Potency [1]: inactive
- Potency [2]: inactive
- Potency [3]: inactive
- Potency [4]: inactive
- Potency [6]: inactive
- Potency [7]: inactive
- Potency [10]: inactive
- Potency [11]: inactive
- Potency [12]: 37.5 µM (active)
- Potency [13]: inactive
- Potency [16]: inactive
- Potency [17]: inactive
- Potency [18]: inactive

Compound: Cc1ccccc1C(=O)Nc1cccc(OC(C)C)c1
- Potency [1]: inactive
- Potency [2]: inactive
- Potency [3]: inactive
- Potency [4]: inactive
- Potency [5]: inactive
- Potency [6]: inactive
- Potency [10]: inactive
- Potency [11]: inactive
- Potency [12]: inactive
- Potency [13]: inactive
- Potency [16]: inactive
- Potency [17]: inactive
- Potency [18]: inactive

Compound: Cc1nc(N(C)C)nc(OC(=O)N(C)C)c1C
- Potency [1]: inactive
- Potency [2]: inactive
- Potency [3]: inactive
- Potency [6]: inactive
- Potency [7]: inactive
- Potency [8]: inactive
- Potency [10]: inactive
- Potency [11]: inactive
- Potency [12]: inactive
- Potency [14]: inactive
- Potency [15]: inactive
- Potency [17]: inactive
